Compounds with a hit are over-represented: about 9.9% of the library has one in this group of screens.
IL-1B inflam inh: inhibitors of inflammasome signaling (IL-1 beta secretion) | THP-1 LPS/ATP IL-1B secretion, AlphaLISA, 16 h; active compounds read low | activity change, % at 57.5 µM | 4.7% of 360,000 active | AID 743279; in the data active means activity change below about -50%; inconclusive means mostly about -30% to -49%; further: on the % scale 0 is the no-effect control and ±100 the full control effect
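THP-1 cells pretreated 1 hr with compounds (up to 57.5 uM final), then stimulated with LPS (250 ng/mL final) plus ATP (1.25 mM final); secreted IL-1B measured by AlphaLISA after 16 hr, decreased signal indicating inhibition.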
SW480 rerep: inducers of DNA re-replication in SW480 colon cancer cells | 1.8% of 340,000 active | AID 624297 | SW480 DNA re-replication, Hoechst DNA content imaging, 48 h | Potency, µM (titrated, usually from 46.1 µM), without a hit: top-dose re-replication activation, most hits filed as activators; further: potency means the concentration at half of the fitted maximal effect; % of control where 0% means no effect; nearly all actives have a fitted effect of over 55% in size
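Quantitative HTS format with DMSO vehicle controls; 48 hr drug incubation at 37 C, then 40 min Hoechst staining and scanning imager measurement at 405 nm excitation.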
KB-3-1 tox: kills parental KB-3-1 adenocarcinoma cells. KB-3-1 viability, CellTiter-Glo ATP luminescence, 72 h. Potency, µM (series often up to 46.1 µM), usual class: cytotoxic. 1.4% of 400,000 active. AID 1347075; further: potency means the concentration at half of the fitted maximal effect; on the % scale 0 is the no-effect control and ±100 the full control effect; nearly all actives have a fitted effect of over 60% in size
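Cytotoxicity measured as CellTiter-Glo luminescence after 72 h at 37 C. Compound titrations were pinned onto drug-naive KB-3-1 parental adenocarcinoma cells grown in DMEM with 10% FBS, and normalized data fitted to concentration-response curves.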
MCF10A rereplic: DNA re-replication induction in MCF 10a cells. MCF 10A DNA re-replication, Hoechst nuclear intensity, 48 h. Potency, µM (top dose mostly 46.1 µM), for the others: top-dose activity, positive = re-replication, most hits filed as activators. 2.9% of 350,000 active. AID 624296; further: potency means the concentration at half of the fitted maximal effect; % of control where 0% means no effect; nearly all actives have a fitted effect of over 50% in size
KB-V1 cytotox: KB-V1 MDR subline cytotoxicity; AID 1347076; 3.4% of 400,000 active; Potency, µM (doses to about 46.1 µM), usual class: cytotoxic; KB-V1 MDR cells viability, CellTiter-Glo, 72 h; further: potency means the concentration at half of the fitted maximal effect; on the % scale 0 is the no-effect control and ±100 the full control effect; nearly all actives have a fitted effect of over 60% in size
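In this primary screen, KB-V1 cells overexpressing P-gp are incubated with library compounds (lowest to highest concentration) for 72 h at 37 degrees C before a luminescent ATP viability read.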
Starred values were filed as active, the others as inactive. Unless noted, the call rests on the fitted dose curve; in most records, active means well fitted curve in the direction sought with a large enough effect; inconclusive means small, poorly fitted or top-dose-only effect, or another doubt; inactive means no such curve, though single readings can be large; an effect the other way counts as inactive or inconclusive.

CC(NCCC1(Cc2ccccc2Cl)CCOC(C)(C)C1)c1cccs1 (stereo not given) was read as IL-1B inflam inh -54*, SW480 rerep -5%, KB-3-1 tox inactive, MCF10A rereplic -5% and KB-V1 cytotox inactive.
O=C(CN1C(=O)NC2(CCCC2)C1=O)N1CCN(S(=O)(=O)c2cccc(C(F)(F)F)c2)CC1 was read as IL-1B inflam inh 4, SW480 rerep 10%, KB-3-1 tox inactive, MCF10A rereplic -1% and KB-V1 cytotox inactive.
For CCN(c1ccccc1)S(=O)(=O)c1ccc(N2CCN(c3ccc(OC)cc3)CC2)nc1 the results were IL-1B inflam inh -10, SW480 rerep -15%, KB-3-1 tox inactive, MCF10A rereplic -5% and KB-V1 cytotox inactive.
`COc1ccccc1N1CCN(c2ncnc3c2nc2n3CCCC2)CC1` gave KB-3-1 tox inactive and KB-V1 cytotox inconclusive.
`Cc1ccc2nc(C3CCCCC3)c(Cc3cccc(Cl)c3)n2c1` gave IL-1B inflam inh -7, KB-3-1 tox inactive and KB-V1 cytotox inactive.
Cc1cccc(Nc2ccccc2C(=O)OCC(=O)NCc2ccco2)c1C was read as IL-1B inflam inh 5, SW480 rerep inconclusive, KB-3-1 tox inconclusive, MCF10A rereplic inconclusive and KB-V1 cytotox 13µM*.
For CCOC(=O)c1cnc(SC)nc1Nc1cccc2ccccc12 the results were IL-1B inflam inh 18, SW480 rerep 7%, KB-3-1 tox inactive, MCF10A rereplic inconclusive and KB-V1 cytotox 12µM*.
COc1cc(C(=O)N/N=C/c2ccc3c(c2)c2ccccc2n3C)ccc1O was read as IL-1B inflam inh inactive, SW480 rerep inconclusive, KB-3-1 tox inconclusive, MCF10A rereplic 13µM* and KB-V1 cytotox inconclusive.
Screening Cc1cc(Cl)ccc1OCc1n[nH]c(=S)n1C1CCCCC1 returned IL-1B inflam inh 20, SW480 rerep -1%, KB-3-1 tox inactive, MCF10A rereplic 26µM* and KB-V1 cytotox inactive.
Screening O=C(c1ccc(N2CCOCC2)c([N+](=O)[O-])c1)N1CCN(c2ccccc2)CC1 returned IL-1B inflam inh -16, SW480 rerep 9%, KB-3-1 tox inactive, MCF10A rereplic 16% and KB-V1 cytotox inactive.
`COc1cccc(-c2cc(C(=O)Nc3cc(OC)c(OC)c(OC)c3)on2)c1` gave KB-3-1 tox 9.2µM* and KB-V1 cytotox inconclusive.
`O=C(NCc1ccccc1)Nc1cccn(Cc2cccc(F)c2)c1=O` gave IL-1B inflam inh -6, SW480 rerep 2%, KB-3-1 tox inactive, MCF10A rereplic 2% and KB-V1 cytotox inconclusive.
Cc1ccc(N2C(=O)CSC2c2cccnc2)c(Cl)c1 (stereo not given) was read as IL-1B inflam inh 26, SW480 rerep inconclusive, KB-3-1 tox inconclusive, MCF10A rereplic inconclusive and KB-V1 cytotox inconclusive.
Screening COc1cc(OC)cc(-c2sc3ccc(OC)cc3c2C#CC2(N)CCCCC2)c1 returned IL-1B inflam inh inconclusive, SW480 rerep 18µM*, KB-3-1 tox inconclusive, MCF10A rereplic 15µM* and KB-V1 cytotox inconclusive.
For CC(C)(C)c1ccc(S(=O)(=O)NCC(=O)N2CCCC2)cc1 the results were IL-1B inflam inh -10, SW480 rerep 5.8µM*, KB-3-1 tox inactive, MCF10A rereplic -3% and KB-V1 cytotox inactive.
CC1CCC/C=C/C(=O)c2c(O)cc(O)cc2CC(=O)O1 (stereo not given) was read as IL-1B inflam inh -115*, SW480 rerep inconclusive, KB-3-1 tox 10µM*, MCF10A rereplic 1µM* and KB-V1 cytotox inconclusive.
Cc1cc(NC(=O)CS(=O)(=O)c2cn(Cc3cccc(Br)c3)c3ccccc23)no1 was read as IL-1B inflam inh -54*, KB-3-1 tox inactive and KB-V1 cytotox inactive.
